From PubChem BioAssay
PTHR1 agonist = qHTS for PTHR1 Agonists: Primary Screen | Parathyroid hormone/parathyroid hormone-related peptide receptor (Homo sapiens), Q03431 | HEK293 GP2 PTHR1 cells, GloSensor cAMP luminescence, 1 h | Potency, µM (doses to about 115 µM), for inactives: at the top dose activation, hits mostly activators | 410,000 tested, 0.075% active | AID 743266, 2014; further: nearly all actives have a fitted effect of over 55% in size
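HEK-293-derived GP2 cells expressing PTHR1 and a GloSensor cAMP reporter, 3,000/well, plated overnight, given luciferin plus IBMX (each 0.5 mM as added) for 1 h at 37 °C, then compound for 1 h at 37 °C. Luminescence was read after 15 min at room temperature.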
HEK293 tox = qHTS of GLP-1 Receptor Inverse Agonists: Cytotox Screen. 410,000 tested, 0.13% active. HEK293 cAMP-luciferase reporter cells, luminescence, 24 h. Potency, µM (titrated, usually from 38.3 µM), without a hit: top-dose activity change, negative = inhibition, most hits filed as inhibitors. AID 624418, 2012;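 further: loss of luciferase light is scored as toxicity; on the % scale 0 is the no-effect control and ±100 the full control effect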
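Quantitative HTS format, 1536 wells, 200 cells/uL seeded. Compounds: 23 nL, 24 h, 37 °C. Detection: luciferase reagent, luminescence at 12 min RT; decreased signal taken as cytotoxic.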
GLP1R inv ag = qHTS of GLP-1 Receptor Inverse Agonists (Inhibition Mode); HEK293 GLP-1R CRE-luciferase, luminescence, 24 h; GLP-1R form is constitutively active; Potency, µM (doses to about 38.3 µM), for the others: at the highest dose activity change, negative = inhibition, hits mostly inhibitors; 410,000 tested, 1.6% active; AID 624417, 2012; further: on the % scale 0 is the no-effect control and ±100 the full control effect; nearly all actives have a fitted effect of over 55% in size
Target sequence (P43220 whole entry, looked up): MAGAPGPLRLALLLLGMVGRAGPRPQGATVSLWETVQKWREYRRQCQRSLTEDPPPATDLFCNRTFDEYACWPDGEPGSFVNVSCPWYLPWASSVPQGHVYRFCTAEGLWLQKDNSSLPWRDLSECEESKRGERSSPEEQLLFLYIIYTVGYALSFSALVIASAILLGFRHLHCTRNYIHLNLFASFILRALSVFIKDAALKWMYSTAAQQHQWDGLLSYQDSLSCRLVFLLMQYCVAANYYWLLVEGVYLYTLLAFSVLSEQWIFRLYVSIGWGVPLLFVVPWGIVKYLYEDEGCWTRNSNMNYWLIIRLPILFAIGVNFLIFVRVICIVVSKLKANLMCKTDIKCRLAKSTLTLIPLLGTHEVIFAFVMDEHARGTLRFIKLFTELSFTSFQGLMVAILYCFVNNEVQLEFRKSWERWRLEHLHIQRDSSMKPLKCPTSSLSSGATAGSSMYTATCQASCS
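Luminescence readout: a drop in cAMP-driven luciferase signal flags inverse agonism at a constitutively active GLP-1R stably expressed in HEK293. Compound exposure lasted 24 hr at 37 deg C, 5% CO2.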
GLP1R ag = qHTS of GLP-1 Receptor Agonists; Potency, µM (series often up to 45.6 µM), for inactives: at the top dose activation, hits mostly activators; 380,000 tested, 0.007% active; AID 624172, 2012; HEK293 GLP-1R CRE-luciferase, luminescence, 4-6 h; cells express a hypersensitive GLP-1R form; further: % of control where 0% means no effect
Numbers without * were called inactive; i = inactive; ? = inconclusive; . = no result shown; [ ] = another dose, or the depositor's remark. An excerpt weighted towards active compounds, which were near 1.7% of everything screened. The call rests on the fitted dose curve; in most records, active means well fitted curve in the direction sought with a large enough effect; inconclusive means small, poorly fitted or top-dose-only effect, or another doubt; inactive means no such curve, though single readings can be large; an effect the other way counts as inactive or inconclusive. Potency means the concentration at half of the fitted maximal effect.

SMILES	PTHR1 agonist	HEK293 tox	GLP1R inv ag	GLP1R ag
Cc1oc(-c2ccccc2F)nc1Cn1c(SCc2ccccc2F)nc2ccncc21	-32.3%	-13.2%	?	.
Clc1ccc(CN2C3=NCCCN3c3ccccc32)c(Cl)c1	-10.3%	-29.1%	8.91µM*	3.4%
c1ccc(NN(Cc2ccccn2)c2ccccc2)cc1	-36.3%	25.8%	?	5.4%
CC(C)(CO)NCc1c(OCc2ccc(Cl)cc2)ccc2ccccc12	-8.8%	?	5.62µM*	-0.2%
Cc1cccc(N(C)c2nc3ccccc3c3nnc(C)n23)c1	i	-10.2%	14.0%	.
CCN(CC)CCNc1nc(-n2nc(C)cc2C)nc2sc3c(c12)CC(C)(C)OC3	5.9%	?	4.47µM*	-1.8%
CCOC(=O)C(=NCCCN(C)C)NNc1ccc(Br)cc1	24.4%	?	3.98µM*	-1.2%
CCc1nnc2c3ccccc3nc(N3CCN(c4cc(C)ccc4C)CC3)n12	i	-3.7%	11.7%	.
Cn1c(-c2ccccc2)c(/C=N/NC(=O)c2ccc(O)cc2)c2ccccc21	-38.6%	-20.5%	7.08µM*	12.4%
COc1ccccc1C(=O)N(CCC1CCCN1C)c1nc2ccccc2s1 (stereo not given)	-28.2%	-16.5%	3.55µM*	-4.3%
Cc1onc(-c2c(Cl)cccc2Cl)c1C(=O)Nc1ccc(Cl)cn1	i	13.4%	1.78µM*	9.9%
COc1ccccc1NS(=O)(=O)c1cccc(C(=O)N2CCN(C/C=C/c3ccccc3)CC2)c1	-17.0%	-15.0%	?	-5.0%
CCCN(Cc1nc(-c2ccc(Cl)cc2)no1)CC1CCCO1 (stereo not given)	-25.2%	14.7%	?	3.4%
C[C@H](/C=C/[C@H](C)C(C)(C)O)[C@H]1CC[C@H]2/C(=C/C=C3C[C@@H](O)C[C@H](O)C3)CCC[C@]12C	.	.	.	0.1%
O=C(c1cccs1)c1cn(CCOc2ccc(F)cc2)c2ccccc12	-1.3%	0.1%	11.2µM*	.
OCC1(O)OC[C@@H](O)[C@H](O)[C@@H]1O (stereo not given in full)	.	.	.	1.8%
COc1ccnc(Oc2ccc(F)cc2)c1C(=O)N/C=N/OCc1c(Cl)cccc1Cl	i	4.2%	10µM*	6.5%
COCCN1CCC(CNCc2cn(-c3cc(C)ccc3C)nc2-c2ccccc2)C1 (stereo not given)	-19.2%	?	2.82µM*	-0.7%
O=C(CN1C(=O)COc2ccc(S(=O)(=O)N3CCCC3)cc21)N1CCN(c2ccccc2)CC1	?	-16.6%	-16.2%	.
Cc1ccnc(NC(=O)c2ccc(S(=O)(=O)N3CCCCC3)cc2)c1	-13.0%	-0.9%	-6.4%	0.8%
CCOc1ccc(CCNC(=O)CSCc2nc(-c3cccc(C)c3)oc2C)cc1OCC	-16.0%	-2.5%	?	.
N#Cc1c(N2CCN(c3ccc(F)cc3)CC2)nc(N)c2c(N)nc3c(c12)CC(=O)N3C1CC1	i	-13.7%	2.2%	0.4%
Cc1ccc(Cc2c(-c3ccc(C)cc3)nc3ccc(Cl)cn23)cc1	i	-4.4%	10µM*	-2.9%
O=C(NCc1cccc(Cl)c1)c1cnn2c1NC(c1ccco1)CC2C(F)(F)F (stereo not given)	-15.2%[57.5 µM]	-15.7%	0.0%	-6.8%
COc1cc(C2C(C#N)=C(N)N(Nc3ccccc3)C3=C2C(=O)CC(C)(C)C3)ccc1OCc1ccccc1 (stereo not given)	-18.0%[57.5 µM]	14.1%	3.16µM*	-13.8%
SMILES	PTHR1 agonist	HEK293 tox	GLP1R inv ag	GLP1R ag
CCNC1CCC(Nc2ccnc3cc(Cl)ccc23)CC1 (stereo not given)	-23.9%	?	?	-6.6%
COc1ccc(NC(=O)CSc2nnnn2-c2ccccc2F)cc1	-14.3%	-0.7%	-7.4%	-5.4%
CC12CCC(C[N+](C)(CCC[N+](C)(C)C)C1)C2(C)C (stereo not given)	.	.	.	-5.7%
O=C(CNc1cccc(C(F)(F)F)c1)Nc1cccc(S(=O)(=O)N2CCCC2)c1	-48.5%	7.7%	2.51µM*	11.1%
Cc1ccc(Cn2ccsc2=NC(=O)CCl)cc1	-67.0%	-40.4%	10µM*	19.6%
CCN(CC)S(=O)(=O)c1ccc2oc(C(=O)NCc3ccc(F)cc3)c(C)c2c1	-58.4%[57.5 µM]	-2.3%	3.55µM*	10.7%
O=C(COc1ccccc1-c1ccccc1)N/N=C/c1ccc2ccccc2c1	-17.6%	?	1µM*	21.5%
CCn1c(SCC(=O)c2cc(C)n(-c3ccc(C(=O)OC)cc3)c2C)nnc1-c1cccnc1	-24.3%	-14.3%	11.2µM*	-1.8%
Cc1ccc(C2c3[nH]c4ccccc4c3CCN2C(=O)CCC2CCCC2)cc1 (stereo not given)	-4.6%	3.2%	10µM*	.
O=C(NNC1=C(C(=O)C(F)(F)F)CCC1)c1cccc(Cl)c1	-24.7%[57.5 µM]	?	2.82µM*	1.1%
Cc1cc(C(c2ccc(C)o2)c2ccc(C)o2)c(O)c([N+](=O)[O-])c1	-28.6%	-4.8%	10µM*	-6.4%
CCC(C)(C)n1nnnc1C(c1ccccc1)N1CCN(Cc2ccccc2)CC1 (stereo not given)	i	4.8%	11.8%	12.9%
CC(C)(C)c1cc(C(=O)NNC(=O)Nc2ccccc2)n(Cc2ccccc2)n1	-10.5%	-8.1%	?	4.1%
O=C1CSC(=S)N1Cc1cccnc1	-27.6%[57.5 µM]	?	2.82µM*	-25.3%
Cc1nc2nncn2c(NCc2ccc(Cl)cc2)c1C	i	1.1%	-27.8%	.
COC(=O)c1cc(=O)n(Cc2cccs2)c(=Nc2ccc(F)cc2)s1	-3.7%	?	3.55µM*	-5.0%
O=C1NN=C(c2ccc(Cl)cc2)CC1c1cccc(Cl)c1 (stereo not given)	-2.1%	0.7%	?	7.5%
COc1ccc(NC(=O)N2CCc3c(sc4c3CCCC4)C2c2ccc(F)cc2)cc1 (stereo not given)	-20.8%	6.0%	2.82µM*	.
O=C(Nc1cccc(Cl)c1)Nc1cccc(C(=O)O)c1	-29.7%	-6.5%	?	-4.4%
CCc1ccc(N=C2NC(=O)CC(C(=O)Nc3ccc(OC)cc3)S2)cc1 (stereo not given)	-19.4%	-9.0%	-7.0%	.
Cn1nnnc1SCCNCc1ccccc1OCc1ccccc1Cl	-19.7%	?	?	17.0%
Cn1nc(C(=O)NCCc2ccc(Cl)cc2)c2c1-c1ccccc1SC2	-6.8%	-0.5%	-20.9%	.
COc1ccc(CNC(=O)C2CCN(c3nc4ccc(C)cc4[nH]3)CC2)cc1	i	2.0%	-0.6%	.
CN(CC(=O)Nc1ccc(F)cc1)C(=O)COc1ccc(C(=O)c2ccccc2)cc1	i	-24.2%	10µM*	0.3%
Cc1cccc(CN(Nc2ccccc2)c2ccccc2)n1	-3.2%	-5.9%	10µM*	-4.1%
